The text below walks through data of PubChem BioAssay (NCATS).

Inconclusive results are not listed. Unmarked numbers belong to inactive results. Activity calls are given as the source filed them. Calls follow the shape of the dose curve; as a rule, active = well fitted curve in the direction sought with a large enough effect; inconclusive = small, poorly fitted or top-dose-only effect, or another doubt; inactive = no such curve, though single readings can be large; an effect the other way counts as inactive or inconclusive.

Assay [1] deals with Cellular tumor antigen p53 (Homo sapiens) (UniProt P04637). In words: Primary qHTS for small molecule compounds that upregulate eGFP-tagged delta133p53alpha (in N-terminal) cells. (AID 2060322). Also: nearly all actives have a fitted effect of over 75% in size. Also: potency is read from the fitted curve at half-maximal effect.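 As to activation: series mostly up to about 56 µM; 0% = DMSO vehicle and 100% = reference activator.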 Conditions: NCI-H358 eGFP-delta133p53alpha fluorescence, 24 h; activation: active compounds read high. The method, boiled down:
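NCI-H358 cells pre-induced 24 h with 10 ng/ml doxycycline to express N-terminal eGFP-delta133p53alpha, then dosed 24 h at 37C without doxycycline; fixed, Hoechst-stained, GFP intensity by laser scanning cytometry, normalized to DMSO (0%) and 57.5 uM 5-azacytidine (100%).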

Assay [2] addresses Aldehyde dehydrogenase, mitochondrial (Homo sapiens) (UniProt P05091). The assay can be described thus: qHTS for Inhibitors of the Aldehyde Dehydrogenase Family (ALDH2) Primary screen (AID 2061308).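 Also: plate controls were vehicle for no effect and reference inhibitor for full effect; nearly all actives have a fitted effect of over 55% in size.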
For assay [3], the target named is Retinaldehyde dehydrogenase 3 (Homo sapiens) (UniProt P47895). In words: qHTS for Inhibitors of the Aldehyde Dehydrogenase Family (ALDH1A3) Primary screen (AID 2061315;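 also: plate controls were DMSO vehicle for no effect and reference inhibitor for full effect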). (In qHTS, concentration-response curves come from the screen itself.)

Chain of Cellular tumor antigen p53 (Homo sapiens) (P04637 whole entry, looked up): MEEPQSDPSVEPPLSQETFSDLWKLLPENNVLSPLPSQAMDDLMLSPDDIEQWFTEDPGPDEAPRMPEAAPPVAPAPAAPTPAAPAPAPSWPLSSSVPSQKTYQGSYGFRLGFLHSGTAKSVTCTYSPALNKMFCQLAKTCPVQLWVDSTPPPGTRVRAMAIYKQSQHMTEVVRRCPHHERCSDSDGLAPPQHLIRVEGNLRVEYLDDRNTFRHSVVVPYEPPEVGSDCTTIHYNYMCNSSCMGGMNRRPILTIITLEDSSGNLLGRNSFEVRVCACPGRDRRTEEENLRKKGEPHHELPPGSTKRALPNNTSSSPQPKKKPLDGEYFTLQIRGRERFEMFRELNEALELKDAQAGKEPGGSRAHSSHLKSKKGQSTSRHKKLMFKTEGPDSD

With `NCCCNc1ccc(Nc2nccc(Nc3cc(C4CC4)[nH]n3)n2)cc1`, in assay [1], the Potency is 1510 nM (active). For the same compound, the Potency entry in assay [2] and in assay [3] was “inactive” throughout.

In the case of `CCCCc1nc(C)c(CC(=S)N(C)C)c(=O)n1Cc1ccc(-c2ccccc2-c2nn[nH]n2)cc1`, the activation in assay [1] was 18.1%. The Potency result in assay [2] and in assay [3] was “inactive” throughout.

As to `O=C(OC[C@H]1O[C@H](O[C@H]2CO[C@H](CO)[C@@H](O)[C@@H]2O)[C@H](O)[C@@H](O)[C@H]1O)c1ccccc1`, in assay [1], the activation was -4.58%. Further, the Potency result in assay [2] and in assay [3] was “inactive” throughout.

Take `CC(C)(O)/C=C/C(=O)[C@](C)(O)[C@H]1[C@H](O)C[C@@]2(C)[C@@H]3CC=C4[C@@H](C=C(O[C@@H]5O[C@H](CO)[C@@H](O)[C@H](O)[C@H]5O)C(=O)C4(C)C)[C@]3(C)C(=O)C[C@]12C`: the activation in assay [1] is -13.7%. The Potency entry in assay [2] and in assay [3] was “inactive” throughout.

Turning to `COc1cc2c(c(OC)c1CC=C(C)C)C[C@H](c1ccc(O)c(CC=C(C)C)c1O)CO2`, the activation in assay [1] is -7.14%. Further, the Potency entry in assay [2] and in assay [3] was “inactive” each time.

As for `O=C(/C=C/c1ccc(O)cc1)OCC1=C[C@@H](O)[C@@H]2C=CO[C@@H](O[C@@H]3O[C@H](CO)[C@@H](O)[C@H](O)[C@H]3O)[C@H]12`, in assay [1], the activation was -9.16%. The Potency entry in assay [2] and in assay [3] was “inactive” in each case.

With `C=C(C(=O)OC)[C@]12O[C@@](C)(CC[C@@]3(O)/C(=C\C)C(=O)O[C@]3(C)C[C@@H]1OC(=O)C(CO)CN1CCCC1C(=O)O)CC2=O` (some centres not stated), the activation in assay [1] is -18.8%. In addition, the Potency entry in assay [2] and in assay [3] was “inactive” each time.

In the case of `C=C(C)[C@@H]1CC[C@]2(C(=O)O)CC[C@]3(C)[C@H](CCC4[C@@]5(C)CCC(=O)C(C)(C)C5C(O)C[C@]43C)C12` (some centres not stated), in assay [1], the activation is 13%. The Potency result in assay [2] and in assay [3] was “inactive” in each case.

Regarding `COC(=O)CC1(O)C(=O)Nc2ccccc21` (configuration not stated), the activation in assay [1] is -1.79%. In addition, the Potency entry in assay [2] and in assay [3] was “inactive” each time.
